Key:
Assay in all cases: PBM; 200 nM protein, PBS
Conditions in all cases: dsDNA, one strand shown
[1] = target: HOXB4 (Homo sapiens, UniProt P17483 148-234)
[2] = target: HOXB4 (Homo sapiens, UniProt P17483 148-234, V174I)
[3] = target: ALX1 (Homo sapiens, UniProt Q15699 118-204, L144V)
[4] = target: ALX1 (Homo sapiens, UniProt Q15699 118-204, L144R)
[5] = target: VAX1 (Homo sapiens, UniProt Q5SQQ9 86-172)
[6] = target: VAX1 (Homo sapiens, UniProt Q5SQQ9 86-172, T142I)
[7] = target: ALX1 (Homo sapiens, UniProt Q15699 118-204)
[8] = target: VAX1 (Homo sapiens, UniProt Q5SQQ9 86-172, K157R)
[9] = target: HOXD13 (Homo sapiens, UniProt P35453 263-343, T313R)
[10] = target: HOXD13 (Homo sapiens, UniProt P35453 263-343)
[11] = target: ALX3 (Homo sapiens, UniProt O95076 139-225)
[12] = target: ALX3 (Homo sapiens, UniProt O95076 139-225, L168Q)
[13] = target: HOXD13 (Homo sapiens, UniProt P35453 263-343, T313A)
[14] = target: ALX3 (Homo sapiens, UniProt O95076 139-225, L168V)
[15] = target: ALX3 (Homo sapiens, UniProt O95076 139-225, N203S)
[16] = target: PROP1 (Homo sapiens, UniProt O75360 56-141)
[17] = target: PROP1 (Homo sapiens, UniProt O75360 56-141, R99H)
[18] = target: PROP1 (Homo sapiens, UniProt O75360 56-141, F88S)
[19] = target: CRX (Homo sapiens, UniProt O43186 26-111, R41L)
[20] = target: SHOX (Homo sapiens, UniProt O15266 103-189)
[21] = target: PITX2 (Homo sapiens, UniProt Q99697 72-157)

Chain of SHOX (O15266 103-189): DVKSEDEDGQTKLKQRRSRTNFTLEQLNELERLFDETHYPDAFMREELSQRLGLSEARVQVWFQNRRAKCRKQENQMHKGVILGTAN
Chain of HOXB4 (Homo sapiens, UniProt P17483 148-234, V174I) (P17483 148-234 V174I): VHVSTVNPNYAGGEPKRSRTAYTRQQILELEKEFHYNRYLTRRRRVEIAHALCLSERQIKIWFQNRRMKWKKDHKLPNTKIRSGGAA
Chain of HOXB4 (Homo sapiens, UniProt P17483 148-234) (P17483 148-234): as the sequence (P17483 148-234 V174I) above, with I27V counted along it
Chain of ALX1 (Homo sapiens, UniProt Q15699 118-204) (Q15699 118-204): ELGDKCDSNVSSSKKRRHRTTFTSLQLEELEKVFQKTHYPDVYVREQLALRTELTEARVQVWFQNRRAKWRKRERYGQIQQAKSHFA
Chain of ALX1 (Homo sapiens, UniProt Q15699 118-204, L144R) (Q15699 118-204 L144R): as the sequence (Q15699 118-204) above, with L27R counted along it
Chain of ALX3 (Homo sapiens, UniProt O95076 139-225) (O95076 139-225): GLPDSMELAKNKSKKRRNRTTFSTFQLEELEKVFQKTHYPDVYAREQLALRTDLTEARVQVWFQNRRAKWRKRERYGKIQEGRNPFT
Chain of ALX3 (Homo sapiens, UniProt O95076 139-225, N203S) (O95076 139-225 N203S): as the sequence (O95076 139-225) above, with N65S counted along it
Chain of CRX (O43186 26-111 R41L): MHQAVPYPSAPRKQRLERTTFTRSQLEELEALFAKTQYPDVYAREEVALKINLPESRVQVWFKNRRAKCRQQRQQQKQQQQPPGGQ
Chain of PROP1 (Homo sapiens, UniProt O75360 56-141) (O75360 56-141): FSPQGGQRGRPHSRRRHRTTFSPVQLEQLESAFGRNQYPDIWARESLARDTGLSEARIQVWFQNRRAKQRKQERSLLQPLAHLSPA
Chain of PROP1 (Homo sapiens, UniProt O75360 56-141, R99H) (O75360 56-141 R99H): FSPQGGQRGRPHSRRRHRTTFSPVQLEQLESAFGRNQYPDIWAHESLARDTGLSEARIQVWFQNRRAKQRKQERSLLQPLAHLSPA
Chain of PROP1 (Homo sapiens, UniProt O75360 56-141, F88S) (O75360 56-141 F88S): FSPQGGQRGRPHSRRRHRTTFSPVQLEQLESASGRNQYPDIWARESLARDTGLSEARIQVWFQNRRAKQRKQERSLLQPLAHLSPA
Chain of ALX3 (Homo sapiens, UniProt O95076 139-225, L168V) (O95076 139-225 L168V): as the sequence (O95076 139-225) above, with L30V counted along it
Chain of ALX3 (Homo sapiens, UniProt O95076 139-225, L168Q) (O95076 139-225 L168Q): as the sequence (O95076 139-225) above, with L30Q counted along it
Chain of ALX1 (Homo sapiens, UniProt Q15699 118-204, L144V) (Q15699 118-204 L144V): as the sequence (Q15699 118-204) above, with L27V counted along it
Chain of VAX1 (Homo sapiens, UniProt Q5SQQ9 86-172, T142I) (Q5SQQ9 86-172 T142I): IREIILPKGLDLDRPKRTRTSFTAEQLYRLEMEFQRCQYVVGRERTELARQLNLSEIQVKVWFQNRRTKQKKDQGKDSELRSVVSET
Chain of HOXD13 (Homo sapiens, UniProt P35453 263-343, T313A) (P35453 263-343 T313A): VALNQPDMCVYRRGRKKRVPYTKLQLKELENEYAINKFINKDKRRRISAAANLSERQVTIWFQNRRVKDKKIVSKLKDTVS
Chain of HOXD13 (Homo sapiens, UniProt P35453 263-343, T313R) (P35453 263-343 T313R): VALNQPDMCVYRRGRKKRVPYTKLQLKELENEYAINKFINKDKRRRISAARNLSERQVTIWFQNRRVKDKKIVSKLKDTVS
Chain of HOXD13 (Homo sapiens, UniProt P35453 263-343) (P35453 263-343): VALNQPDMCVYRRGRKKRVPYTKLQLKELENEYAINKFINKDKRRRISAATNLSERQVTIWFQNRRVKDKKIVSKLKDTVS
Chain of VAX1 (Homo sapiens, UniProt Q5SQQ9 86-172) (Q5SQQ9 86-172): as the sequence (Q5SQQ9 86-172 T142I) above, with I57T counted along it
Chain of VAX1 (Homo sapiens, UniProt Q5SQQ9 86-172, K157R) (Q5SQQ9 86-172 K157R): as the sequence (Q5SQQ9 86-172 T142I) above, with I57T, K72R counted along it

In the case of AGGAGGAG, the binding signal [1] is reported as 7.49 upbm affinity estimate (log intensity, higher = more binding, comparable within an allelic series) and the binding signal [2] is reported as 7.57 upbm affinity estimate (log intensity, higher = more binding, comparable within an allelic series).
With AAAATTAC the binding signal [1] was 11.3 upbm affinity estimate (log intensity, higher = more binding, comparable within an allelic series) and the binding signal [2] was 11.7 upbm affinity estimate (log intensity, higher = more binding, comparable within an allelic series).
CTACCGCC was tested, and the binding signal [1] was 7.59 upbm affinity estimate (log intensity, higher = more binding, comparable within an allelic series) and the binding signal [2] was 7.48 upbm affinity estimate (log intensity, higher = more binding, comparable within an allelic series).
GAATAATC was tested, and the binding signal [1] was 11.1 upbm affinity estimate (log intensity, higher = more binding, comparable within an allelic series) and the binding signal [2] was 11.3 upbm affinity estimate (log intensity, higher = more binding, comparable within an allelic series).
With AGACCTAG the binding signal [1] was 7.5 upbm affinity estimate (log intensity, higher = more binding, comparable within an allelic series) and the binding signal [2] was 7.5 upbm affinity estimate (log intensity, higher = more binding, comparable within an allelic series).
With CGGGAAAG the binding signal [3] was 6.35 upbm affinity estimate (log intensity, higher = more binding, comparable within an allelic series), the binding signal [4] was 6.49 upbm affinity estimate (log intensity, higher = more binding, comparable within an allelic series) and the binding signal [5] was 7.08 upbm affinity estimate (log intensity, higher = more binding, comparable within an allelic series). The binding signal [6] was 7.2 upbm affinity estimate (log intensity, higher = more binding, comparable within an allelic series), the binding signal [7] was 6.44 upbm affinity estimate (log intensity, higher = more binding, comparable within an allelic series) and the binding signal [8] was 7.08 upbm affinity estimate (log intensity, higher = more binding, comparable within an allelic series).
For CGGGATGC, the binding signal [3] was 6.54 upbm affinity estimate (log intensity, higher = more binding, comparable within an allelic series), the binding signal [4] was 6.46 upbm affinity estimate (log intensity, higher = more binding, comparable within an allelic series) and the binding signal [7] was 6.51 upbm affinity estimate (log intensity, higher = more binding, comparable within an allelic series).
CTCCCGGC was tested, and the binding signal [9] was 9.46 upbm affinity estimate (log intensity, higher = more binding, comparable within an allelic series), the binding signal [10] was 9.39 upbm affinity estimate (log intensity, higher = more binding, comparable within an allelic series) and the binding signal [11] was 7.57 upbm affinity estimate (log intensity, higher = more binding, comparable within an allelic series). The binding signal [12] was 7.75 upbm affinity estimate (log intensity, higher = more binding, comparable within an allelic series), the binding signal [13] was 9.4 upbm affinity estimate (log intensity, higher = more binding, comparable within an allelic series) and the binding signal [14] was 7.74 upbm affinity estimate (log intensity, higher = more binding, comparable within an allelic series). For the same sequence, the binding signal [15] was 7.67 upbm affinity estimate (log intensity, higher = more binding, comparable within an allelic series).
In the case of CTGGGGGA, the binding signal [11] is reported as 7.77 upbm affinity estimate (log intensity, higher = more binding, comparable within an allelic series), the binding signal [12] is reported as 7.72 upbm affinity estimate (log intensity, higher = more binding, comparable within an allelic series) and the binding signal [14] is reported as 7.67 upbm affinity estimate (log intensity, higher = more binding, comparable within an allelic series). The binding signal [15] was 7.72 upbm affinity estimate (log intensity, higher = more binding, comparable within an allelic series).
For CGGGCTGC, the binding signal [16] was 6.7 upbm affinity estimate (log intensity, higher = more binding, comparable within an allelic series), the binding signal [17] was 6.83 upbm affinity estimate (log intensity, higher = more binding, comparable within an allelic series) and the binding signal [18] was 6.68 upbm affinity estimate (log intensity, higher = more binding, comparable within an allelic series).
In the case of CTTAAGCA, the binding signal [1] is reported as 10.1 upbm affinity estimate (log intensity, higher = more binding, comparable within an allelic series), the binding signal [2] is reported as 10.1 upbm affinity estimate (log intensity, higher = more binding, comparable within an allelic series) and the binding signal [19] is reported as 10.3 upbm affinity estimate (log intensity, higher = more binding, comparable within an allelic series).
With AAACTAAG the binding signal [20] was 8.12 upbm affinity estimate (log intensity, higher = more binding, comparable within an allelic series).
With GAATTAGA the binding signal [20] was 9.8 upbm affinity estimate (log intensity, higher = more binding, comparable within an allelic series).
With GAAAAGTA the binding signal [20] was 7.94 upbm affinity estimate (log intensity, higher = more binding, comparable within an allelic series).
CCAGATAA was tested, and the binding signal [20] was 8.47 upbm affinity estimate (log intensity, higher = more binding, comparable within an allelic series).
For ATCTATTG, the binding signal [20] was 8.32 upbm affinity estimate (log intensity, higher = more binding, comparable within an allelic series).
CTCAATAA was tested, and the binding signal [20] was 9.16 upbm affinity estimate (log intensity, higher = more binding, comparable within an allelic series).
AGCATTAG was tested, and the binding signal [1] was 10.5 upbm affinity estimate (log intensity, higher = more binding, comparable within an allelic series), the binding signal [2] was 10.7 upbm affinity estimate (log intensity, higher = more binding, comparable within an allelic series) and the binding signal [19] was 10.1 upbm affinity estimate (log intensity, higher = more binding, comparable within an allelic series).
ATTATCCA was tested, and the binding signal [20] was 9.69 upbm affinity estimate (log intensity, higher = more binding, comparable within an allelic series).
With CCGTGCGC the binding signal [1] was 7.73 upbm affinity estimate (log intensity, higher = more binding, comparable within an allelic series), the binding signal [2] was 7.75 upbm affinity estimate (log intensity, higher = more binding, comparable within an allelic series) and the binding signal [21] was 7.97 upbm affinity estimate (log intensity, higher = more binding, comparable within an allelic series).
In the case of TCAAGTAA, the binding signal [20] is reported as 8.54 upbm affinity estimate (log intensity, higher = more binding, comparable within an allelic series).
In the case of CCCATTTA, the binding signal [20] is reported as 8.95 upbm affinity estimate (log intensity, higher = more binding, comparable within an allelic series).
For TTAGGAAA, the binding signal [20] was 8.58 upbm affinity estimate (log intensity, higher = more binding, comparable within an allelic series).
With GCCTCTCC the binding signal [1] was 7.31 upbm affinity estimate (log intensity, higher = more binding, comparable within an allelic series), the binding signal [2] was 7.24 upbm affinity estimate (log intensity, higher = more binding, comparable within an allelic series) and the binding signal [16] was 6.75 upbm affinity estimate (log intensity, higher = more binding, comparable within an allelic series). For the same sequence, the binding signal [17] was 6.63 upbm affinity estimate (log intensity, higher = more binding, comparable within an allelic series) and the binding signal [18] was 6.67 upbm affinity estimate (log intensity, higher = more binding, comparable within an allelic series).
For AATATCGA, the binding signal [20] was 8.49 upbm affinity estimate (log intensity, higher = more binding, comparable within an allelic series).
In the case of TCATAACA, the binding signal [20] is reported as 8.35 upbm affinity estimate (log intensity, higher = more binding, comparable within an allelic series).
